5 molecules from PubChem BioAssay can be followed below.

The nature of assay [1]: small molecules captured by biotinylated probe aFSTL3 – biochemical, small-molecule microarray, fluorescence 635/667, stem cell growth factor project, primary screen (AID 1064).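 Note: measures binding of the biotinylated anti-FSTL3 antibody to printed compounds.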 Conditions: higher = more signal.
The nature of assay [2]: binders from COS7 lysate, DM2A8 probe, primary screen, torsin A project, cell lysate, small-molecule microarray, fluorescence 635/667 (AID 1065). Particulars: higher = more signal, COS7 lysate expressing mutant human TOR1A.
Assay [3] can be described thus: small molecules captured by biotinylated probe aFGF2 – biochemical, small-molecule microarray, fluorescence 635/667, stem cell growth factor project, primary screen (AID 1067).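 Note: measures binding of biotinylated aFGF2 protein to printed compounds on slides; z-score merges feature fluorescence and signal-to-noise across triplicate slides.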 Conditions: higher = more signal.
Assay [4] can be described thus: small molecules captured by biotinylated probe aFGF10 – biochemical, small-molecule microarray, fluorescence 635/667, stem cell growth factor project, primary screen (AID 1071).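 Note: score merges 667 nm spot intensity and signal to noise from triplicate slides.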 Particulars: higher = more signal.
Assay [5] deals with Neurogenic locus notch homolog protein 2 (Homo sapiens) (UniProt Q04721). The assay can be described thus: small molecules binding Notch2 protein – biochemical, small-molecule microarray, 635 nm fluorescence, stem cell growth factors, primary screen (AID 1073). Conditions: higher = more signal.
The target in assay [6] is Pro-neuregulin-1, membrane-bound isoform (Homo sapiens) (UniProt Q02297). The assay can be described thus: small molecules binding neuregulin-1 protein – biochemical, small-molecule microarray, fluorescence 635/667, psychiatric disease protein project, primary screen (AID 1075).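 Note: score combines 667 nm spot fluorescence with signal to noise.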 Conditions: NRG1 binding, 635 nm fluorescence, higher = more signal.
In assay [7] the test system is Neuregulin-1 EGF-like domain. The assay can be described thus: small molecules binding NRG1 EGF domain – biochemical, small-molecule microarray, 635 nm fluorescence, primary screen (AID 1081).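 Note: binding of the protein to compounds printed on small-molecule microarray slides.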 Conditions: higher = more signal.
The nature of assay [8]: FRG1 expression reporter modulators in myotubes – cell-based, C2C12 myotubes, firefly/Renilla luciferase, luminescence, FRG1 inhibition for FSHD, primary screen (AID 1084). Conditions: FRG1 promoter luciferase, higher = more signal, called active from +8 up or from −8 down.
Assay [9] can be described thus: small molecules captured by biotinylated probe aFST – biochemical, small-molecule microarray, fluorescence 635/667, stem cell growth factor project, primary screen (AID 1086).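 Note: score merges 667 nm fluorescence with signal-to-noise of each printed compound spot.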 Particulars: higher = more signal.
The nature of assay [10]: binders of probe aHhip on microarray, primary screen, stem cell growth factor project, biochemical, small-molecule microarray, fluorescence 635/667 (AID 1087).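 Note: score merges spot fluorescence at 667nm with spot signal to noise ratio.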 Particulars: higher = more signal.
The subject of assay [11] is PRMT1 (protein arginine N-methyltransferase 1). Nature of the assay: small molecules binding arginine methyltransferase PRMT1 – biochemical, small-molecule microarray, 635 nm fluorescence, primary screen (AID 1088).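 Note: binding of Prmt1 protein to compounds spotted on small-molecule microarray slides.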 Particulars: higher = more signal.
The nature of assay [12]: growth effects on S. cerevisiae YJM789 – YJM789 clinical isolate, OD600, 24 h, basal, primary screen (AID 1089).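 Note: growth of clinical yeast isolate S. cerevisiae YJM 789 seeded 1000 cells per well; test concentration not given here.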 Particulars: higher = more signal, called active from +8 up or from −8 down.
A short description of assay [13]: S. pombe growth modifiers, basal conditions – strain 972, OD600, 24 h, no modulator, primary screen (AID 1090).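 Note: basal condition with compound alone and no growth modifier present; test concentration not given here.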 Particulars: S. pombe 972 growth, higher = more signal, called active from +8 up or from −8 down.
A short description of assay [14]: budding yeast growth modifiers under rapamycin – strain BY4716, OD600, 96 h, primary screen (AID 1091). Note: test concentration not given here. Conditions: S. cerevisiae BY4716 + rapamycin, higher = more signal, called active from +8 up or from −8 down.
Assay [15] deals with Torsin-1A-interacting protein 2 (Homo sapiens) (UniProt Q8NFQ8). The assay can be described thus: small molecules binding lysate-expressed LULL1 – cell lysate, human LULL1 lysate, 635/667 nm fluorescence, primary screen (AID 1092).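 Note: probe is lysate of COS7 cells overexpressing human LULL1; score merges per-feature 667 nm fluorescence with signal-to-noise.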 Conditions: small-molecule microarray, hLULL1 lysate binding, 635 nm fluorescence; higher = more signal.
Assay [16] is described as follows: optical density change of DRC41 E. coli – strain DRC41, OD650, 24 h, E. coli filamentation project, primary screen (AID 1093).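 Note: MC1000 strain lacking acrAB efflux and sulA so SOS filamentation is blocked; test concentration not given here.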 Conditions: E. coli DRC41 growth, higher = more signal, called active from +8 up or from −8 down.
Assay [17] in a line: probe aLefty2 binding to arrayed compounds – biochemical, biotinylated probe, 635/667 nm fluorescence, primary screen (AID 1094).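 Note: score merges spot fluorescence near 667 nm with spot signal-to-noise ratio.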 Conditions: small-molecule microarray, higher = more signal.
For assay [18], the system named is Noggin (protein binding on small-molecule microarray). Nature of the assay: small molecules binding Noggin protein – biochemical, 635/667 nm fluorescence, primary screen (AID 1095).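 Note: score merges 667 nm feature fluorescence with signal to noise over triplicate slides.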 Particulars: 635 nm fluorescence, higher = more signal.
The target of assay [19] is Neurogenic locus notch homolog protein 3 (Homo sapiens) (UniProt Q9UM47). Nature of the assay: small molecules binding NOTCH3 protein – biochemical, 635/667 nm fluorescence, primary screen (AID 1096). Particulars: small-molecule microarray, 635 nm fluorescence, higher = more signal.
Assay [20] is described as follows: probe aEGFR binding to arrayed compounds – biochemical, biotinylated probe, 635/667 nm fluorescence, primary screen (AID 1097).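 Note: probe is a biotinylated anti-EGFR antibody binding compounds printed on slides; score combines fluorescence near 667 nm and signal to noise of each spot.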 Conditions: small-molecule microarray, higher = more signal.

Active and inactive are the calls of the source.

Sequence of Pro-neuregulin-1, membrane-bound isoform (Homo sapiens) (Q02297 whole entry, looked up, the tested form may be a part, canonical isoform): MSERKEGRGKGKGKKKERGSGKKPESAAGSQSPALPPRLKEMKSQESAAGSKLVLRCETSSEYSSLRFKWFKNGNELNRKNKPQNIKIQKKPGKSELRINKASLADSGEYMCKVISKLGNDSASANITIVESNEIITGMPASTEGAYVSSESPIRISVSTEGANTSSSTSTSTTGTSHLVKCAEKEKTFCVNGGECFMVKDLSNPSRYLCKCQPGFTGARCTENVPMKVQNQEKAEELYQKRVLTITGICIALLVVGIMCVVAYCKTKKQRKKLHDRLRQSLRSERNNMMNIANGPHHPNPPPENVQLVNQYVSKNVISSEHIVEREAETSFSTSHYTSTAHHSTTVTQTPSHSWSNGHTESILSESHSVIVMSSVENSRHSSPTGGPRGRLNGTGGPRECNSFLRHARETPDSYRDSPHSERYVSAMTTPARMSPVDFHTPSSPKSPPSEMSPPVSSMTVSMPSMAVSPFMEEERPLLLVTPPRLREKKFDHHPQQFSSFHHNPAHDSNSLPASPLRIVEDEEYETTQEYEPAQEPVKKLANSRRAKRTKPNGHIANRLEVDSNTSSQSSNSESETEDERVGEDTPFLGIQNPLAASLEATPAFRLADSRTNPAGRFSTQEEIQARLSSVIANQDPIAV
Sequence of Neurogenic locus notch homolog protein 2 (Homo sapiens) (Q04721 whole entry, looked up, canonical isoform): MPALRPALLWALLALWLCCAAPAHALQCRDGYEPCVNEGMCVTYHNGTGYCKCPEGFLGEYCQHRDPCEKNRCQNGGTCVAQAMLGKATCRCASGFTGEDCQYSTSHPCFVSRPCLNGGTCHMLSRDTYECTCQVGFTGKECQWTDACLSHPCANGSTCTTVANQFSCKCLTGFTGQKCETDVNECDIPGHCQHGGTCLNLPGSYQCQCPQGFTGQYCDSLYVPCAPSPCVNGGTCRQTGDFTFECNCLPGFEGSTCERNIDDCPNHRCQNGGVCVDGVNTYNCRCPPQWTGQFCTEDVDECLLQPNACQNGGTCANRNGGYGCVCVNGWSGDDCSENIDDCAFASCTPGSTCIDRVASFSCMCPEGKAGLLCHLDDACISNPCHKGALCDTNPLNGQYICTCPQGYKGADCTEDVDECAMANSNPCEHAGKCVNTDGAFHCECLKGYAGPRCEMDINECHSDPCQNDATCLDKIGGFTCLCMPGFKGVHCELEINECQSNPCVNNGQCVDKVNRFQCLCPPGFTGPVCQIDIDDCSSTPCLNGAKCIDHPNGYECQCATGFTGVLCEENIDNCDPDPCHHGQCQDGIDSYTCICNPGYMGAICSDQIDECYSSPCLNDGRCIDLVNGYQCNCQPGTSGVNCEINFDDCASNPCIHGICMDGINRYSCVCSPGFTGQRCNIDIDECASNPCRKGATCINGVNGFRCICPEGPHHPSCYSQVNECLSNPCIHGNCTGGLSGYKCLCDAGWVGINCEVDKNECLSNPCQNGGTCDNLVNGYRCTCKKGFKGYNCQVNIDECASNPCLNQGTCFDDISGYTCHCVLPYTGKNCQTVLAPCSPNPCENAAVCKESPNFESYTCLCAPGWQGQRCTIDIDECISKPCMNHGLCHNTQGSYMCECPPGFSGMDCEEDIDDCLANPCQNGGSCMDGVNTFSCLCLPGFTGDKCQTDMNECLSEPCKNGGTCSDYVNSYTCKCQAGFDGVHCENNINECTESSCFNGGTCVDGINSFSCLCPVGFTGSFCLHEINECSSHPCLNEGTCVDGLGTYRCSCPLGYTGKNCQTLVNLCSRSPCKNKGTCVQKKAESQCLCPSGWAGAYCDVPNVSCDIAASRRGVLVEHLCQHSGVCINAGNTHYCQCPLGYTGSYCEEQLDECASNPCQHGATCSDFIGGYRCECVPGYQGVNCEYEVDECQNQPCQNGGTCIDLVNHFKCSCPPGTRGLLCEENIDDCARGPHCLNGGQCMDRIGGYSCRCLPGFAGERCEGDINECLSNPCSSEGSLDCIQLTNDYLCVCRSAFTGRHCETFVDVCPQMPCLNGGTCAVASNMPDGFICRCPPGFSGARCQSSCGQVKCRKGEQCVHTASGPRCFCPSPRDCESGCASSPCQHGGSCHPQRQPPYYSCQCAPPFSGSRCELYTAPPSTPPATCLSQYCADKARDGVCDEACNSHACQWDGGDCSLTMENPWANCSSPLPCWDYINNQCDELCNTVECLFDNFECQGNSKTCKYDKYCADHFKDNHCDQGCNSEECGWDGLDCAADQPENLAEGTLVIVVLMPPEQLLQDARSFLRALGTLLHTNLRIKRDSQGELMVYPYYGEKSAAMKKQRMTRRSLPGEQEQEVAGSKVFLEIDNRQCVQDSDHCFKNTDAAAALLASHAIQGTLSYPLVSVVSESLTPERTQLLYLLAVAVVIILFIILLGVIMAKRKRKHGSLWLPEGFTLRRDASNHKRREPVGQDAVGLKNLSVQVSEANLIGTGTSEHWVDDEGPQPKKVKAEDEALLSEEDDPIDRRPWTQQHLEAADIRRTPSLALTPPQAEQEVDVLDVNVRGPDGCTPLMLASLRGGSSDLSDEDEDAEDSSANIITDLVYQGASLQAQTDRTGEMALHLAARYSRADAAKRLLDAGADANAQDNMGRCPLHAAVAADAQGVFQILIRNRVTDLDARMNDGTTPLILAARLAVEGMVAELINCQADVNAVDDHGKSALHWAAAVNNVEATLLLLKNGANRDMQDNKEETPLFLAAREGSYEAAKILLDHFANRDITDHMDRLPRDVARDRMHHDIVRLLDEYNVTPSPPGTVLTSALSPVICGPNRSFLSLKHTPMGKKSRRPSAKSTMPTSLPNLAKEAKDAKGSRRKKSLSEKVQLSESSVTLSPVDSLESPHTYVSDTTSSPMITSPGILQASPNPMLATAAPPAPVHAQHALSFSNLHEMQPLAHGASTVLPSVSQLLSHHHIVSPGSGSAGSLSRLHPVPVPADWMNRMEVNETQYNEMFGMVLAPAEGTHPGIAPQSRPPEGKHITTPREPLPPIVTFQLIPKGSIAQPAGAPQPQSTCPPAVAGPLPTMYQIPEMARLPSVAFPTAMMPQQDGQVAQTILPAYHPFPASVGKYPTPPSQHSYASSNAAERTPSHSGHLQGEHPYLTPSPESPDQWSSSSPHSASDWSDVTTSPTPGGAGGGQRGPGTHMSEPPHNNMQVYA
Sequence of Torsin-1A-interacting protein 2 (Homo sapiens) (Q8NFQ8 whole entry, looked up): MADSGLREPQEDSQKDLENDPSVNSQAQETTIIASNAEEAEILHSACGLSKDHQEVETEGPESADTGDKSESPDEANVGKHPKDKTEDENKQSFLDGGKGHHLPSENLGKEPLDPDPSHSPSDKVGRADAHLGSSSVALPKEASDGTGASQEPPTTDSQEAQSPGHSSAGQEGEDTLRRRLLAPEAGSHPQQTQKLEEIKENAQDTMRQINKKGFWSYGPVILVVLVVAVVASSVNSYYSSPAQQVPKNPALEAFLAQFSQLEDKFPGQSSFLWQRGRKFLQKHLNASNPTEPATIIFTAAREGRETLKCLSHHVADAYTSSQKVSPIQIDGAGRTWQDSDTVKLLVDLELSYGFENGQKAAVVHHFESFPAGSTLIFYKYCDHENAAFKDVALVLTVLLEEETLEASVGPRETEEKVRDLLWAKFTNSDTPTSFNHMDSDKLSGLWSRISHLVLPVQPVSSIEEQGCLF

With `CC(C)[C@@H](C(=O)O)n1cc(C2(O)CCCCC2)nn1`, the composite z-score in assay [1] is -0.401; in assay [2], -0.938; in assay [3], -0.183; in assay [4], 0.78; in assay [5], 0.63; in [6], 0.394. For the same molecule, the composite z-score in [7] is 0.451; in assay [9] it was 0.27; in [10] it was -0.218; in assay [11], 0.629; in [15], 1.02; in [17], -0.132. Moreover, the results for the composite z-score in assay [18], in assay [19] and in assay [20] were 0.731, 1.05 and -0.02, respectively. Also, the z-score in assay [8] was 0.356 (inactive); in assay [12], -0.791 (inactive); in assay [13] it was 0.462 (inactive); in assay [14], -1.12 (inactive); in assay [16] it was 0.616 (inactive).

As to `COCC(=C=CC[C@@H](O)c1ccc(OCCO)cc1)C[C@@H](O)c1ccccn1`, the composite z-score in assay [1] is -0.212; in [2], -0.116; in assay [3], -0.0633; in assay [4], 0.923; in assay [5], 0.687; in [6], 1. Moreover, the composite z-score in assay [7] was 1.24; in assay [9] it was 0.423; in assay [10], -0.236; in assay [11], 0.37; in [15], 0.608; in assay [17], -0.0931. Further, the composite z-score in assay [18] is 0.274; in assay [19], -0.0817; in [20] it was 0.361. In addition, the z-score in [8] is 1.33 (inactive); in assay [12], -0.64 (inactive); in assay [13], -1.13 (inactive); in assay [14], -0.0669 (inactive); in [16] it was -0.136 (inactive).

Regarding `COCCOC(=O)N1C(=O)[C@@]2(c3ccccc31)[C@H](C(N)=O)[C@H]1C(=O)O[C@H](c3ccccc3)[C@H](c3ccccc3)N1[C@@H]2c1ccc(O)cc1`, the composite z-score is 0.0458 in assay [1]; 0.209 in [2]; 0.0709 in assay [3]; 0.166 in [4]; -0.248 in assay [5]; 1.32 in assay [6]. In addition, the composite z-score in assay [7] was 1.24; in assay [9] it was -0.404; in assay [10], 0.0215; in assay [11], 1.38; in [15], 3.1; in assay [17], -0.166. The composite z-score in assay [18] was -0.32; in assay [19], 0.129; in [20] it was -0.171. Moreover, the z-score is -0.939 (inactive) in [8]; -1.19 (inactive) in assay [12]; -1.3 (inactive) in assay [13]; 0.695 (inactive) in assay [14]; 0.628 (inactive) in assay [16].

With `COC(=O)[C@@]1(Cc2ccc(OC)cc2)[C@H]2c3cc(C(=O)N(C)C)n(Cc4ccc(C(F)(F)F)nc4)c3C[C@H]2CN1C(=O)c1ccccc1`, the composite z-score came out at 0.125 in [1]; 0.114 in assay [2]; 0.0343 in [3]; 0.459 in [4]; 1.53 in [5]; 1.34 in assay [6]. Besides, the composite z-score in assay [7] was 1.01; in assay [9], 0.597; in [10] it was -0.0237; in assay [11] it was -1.54; in [15], 2.17; in assay [17], 0.498. Further, the composite z-score is 0.243 in assay [18], -0.055 in assay [19] and 0.338 in assay [20]. Besides, the z-score in [8] was 0.515 (inactive); in assay [12], 0.643 (inactive); in assay [13], 1.7 (inactive); in assay [14] it was 0.473 (inactive); in assay [16], 0.379 (inactive).

In the case of `OB1C=CCC(CCc2ccccc2)O1` (stereo not given), the composite z-score is 0.0393 in assay [1]; -0.334 in assay [2]; -0.0883 in assay [3]; -0.254 in assay [4]; -0.809 in assay [5]; -0.995 in assay [6]. Moreover, the composite z-score is -0.989 in assay [7]; -0.393 in assay [9]; -0.132 in [10]; -1.12 in [11]; -1.05 in [15]; -0.192 in assay [17]. Also, the composite z-score is -0.0988 in assay [18], -1.12 in assay [19] and -0.211 in assay [20]. Further, the z-score in [8] was -0.209 (inactive); in [12], -1.95 (inactive); in assay [13] it was -2.06 (inactive); in assay [14] it was -0.762 (inactive); in [16] it was 1.96 (inactive).
